The record followed here is PubChem BioAssay AID777 (Sanford-Burnham Center for Chemical Genomics, 2007).

The whole screen tested about 96,000 compounds, of which about 19,000 (20%) were called active.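 How the source made its calls: active means blocking of liver enzyme CYP2C9 beyond about 50% at 5 µM (limit read from the data); inactive means the rest.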 These entries were drawn from the full list.

The experiment deals with Cytochrome P450 2C9 (Homo sapiens) (UniProt P11712). As to the kind of experiment: blockers of cytochrome P450 2C9 activity – biochemical, luminescence, ADME assay, primary screen (AID 777). The note with it: CYP2C9 Supersomes, luciferin-H conversion, at 5 µM, hits give high values.
Cytochrome P450 2C9 (Homo sapiens), sequence (P11712 whole entry, looked up): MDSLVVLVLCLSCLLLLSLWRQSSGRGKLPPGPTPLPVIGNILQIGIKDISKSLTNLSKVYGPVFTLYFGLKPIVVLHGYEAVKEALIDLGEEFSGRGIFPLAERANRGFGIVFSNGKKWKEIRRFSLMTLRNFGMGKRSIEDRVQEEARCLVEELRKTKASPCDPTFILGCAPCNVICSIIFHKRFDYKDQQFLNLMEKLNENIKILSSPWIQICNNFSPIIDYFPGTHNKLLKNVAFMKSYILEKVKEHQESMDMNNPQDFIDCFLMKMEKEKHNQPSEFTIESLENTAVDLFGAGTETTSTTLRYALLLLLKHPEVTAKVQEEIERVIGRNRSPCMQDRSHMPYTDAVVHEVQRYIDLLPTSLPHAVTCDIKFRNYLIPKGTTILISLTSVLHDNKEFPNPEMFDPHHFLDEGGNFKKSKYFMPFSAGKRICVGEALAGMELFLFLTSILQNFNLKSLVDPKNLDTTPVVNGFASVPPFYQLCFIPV
Broadly, the inhibition is the relative decrease from the control value, in per cent. In the case of `Cc1ccc(-c2nc(COC(=O)c3c(C)noc3C)cs2)cc1`, the inhibition was 28% (inactive).
With `CCOC(=O)C1=C(CSc2nnnn2C)N(C)C(=O)NC1c1ccccc1` (centres undefined) the figure was -20.4% (inactive); with `CCOC(=O)c1sc(NC(=O)CSc2ncccn2)c(C#N)c1C`, 45.3% (inactive).
Take `Cc1cccc(-n2cnc(C(=O)Nc3cccnc3)c2)n1`: the inhibition was 88.2% (active).
For `O=C(CCc1ccc(S(=O)(=O)NC2CCCCC2)cc1)NCc1ccccc1`, the inhibition is 86.2% (active).
Turning to `CCOC(=O)c1cc2cc(C)ccc2[nH]1`, the inhibition is 13.9% (inactive).
The same measure for `CCOc1ccc(C(=O)Nc2ccncc2)cc1`: 94.8% (active).
As to `COc1c(O)cccc1-c1nnn(CCC(=O)OCC(=O)c2ccccc2)n1`, the inhibition is 29% (inactive).
The same measure for `COc1ccc(OCC(=O)OCCN(C)C)cc1`: -12.1% (inactive); for `Cc1ccc(N(C(=O)CC2NC(=O)NC2=O)C2(C(=O)NC3CCCC3)CCCCC2)cc1` (centres undefined): 46.4% (inactive).
The same measure for `Cc1ccc(SCC(=O)Nc2ncc(C)s2)cc1`: 35.5% (inactive); for `COc1ccc(NC(=O)c2ccc(OC)cc2)cc1`: -13.7% (inactive).
On to `C=C(C)Cn1c(SCC(=O)NCc2ccco2)nc2sc3c(c2c1=O)CCC3`, for which the inhibition is 34.6% (inactive).
Take `CCOC(=O)/C=c1\s/c(=C\c2ccccc2OC)c(=O)n1CC(=O)N1CCOCC1`: the inhibition was 2% (inactive).
`COc1ccc(CCNC(=O)CCCCn2c(=O)[nH]c3ccccc3c2=O)cc1OC`: the inhibition was 68.4% (active).
In the case of `CCCCC(=O)Nc1nc(C)c(-c2csc(Nc3ccc(Cl)cc3)n2)s1`, the inhibition was 57.3% (active).
For `Cc1nc2ccc(C(=O)N3CCSCC3)cc2s1`, the inhibition is 0.6% (inactive).
Regarding `CS(=O)(=O)N(CC(=O)N1CCN(c2ccc(F)cc2)CC1)C1CCCCC1`, the inhibition was 21.6% (inactive).
`C=CCn1c(SCC(=O)c2c(N)n(C)c(=O)n(C)c2=O)nc2sc(CC)cc2c1=O`: the inhibition was 38.3% (inactive).
On to `Cc1c(Br)cc(C(=O)N2CCCCCC2)c(C)c1C`, for which the inhibition was -38.3% (inactive).
Consider `O=C(CCc1ccccc1)NCc1cccnc1`, for which the inhibition is 15.7% (inactive).
With `COc1ccc(C(=O)N(CCN2CCOCC2)CC(=O)NC2CCCC2)cc1OC` the figure was -13.4% (inactive); with `C=C(C)CSc1nnc(-c2ccc(C)cc2)n1N`, 1.1% (inactive).
Consider `COc1ccc(CN2C(=O)CN=C2Nc2ccc(C)cc2C)cc1`, for which the inhibition was 31.5% (inactive).
On to `CC(c1ccco1)N(C(=O)c1ccc(S(=O)(=O)N2CCCCC2)cc1)c1ccccn1` (centres undefined), for which the inhibition was 56.9% (active).
On to `Cc1cc(=O)n2c3c(cccc13)CCC2`, for which the inhibition is -60.9% (inactive).
In the case of `O=C(CSc1nc2c(cnn2-c2ccc(F)cc2)c(=O)[nH]1)N1CCCCCC1`, the inhibition is 1.3% (inactive).
The same measure for `CC(C)(C)n1c(=O)[nH]c2c(c1=O)CCC2`: -7.2% (inactive); for `O=C(CSc1nnc(-c2ccco2)n1CC1CCCO1)c1ccccc1` (centres undefined): -3.9% (inactive); for `COc1cc(/C=N/O)cc(Br)c1OS(=O)(=O)c1ccc(C)cc1`: 67.9% (active).
The same measure for `CC(=O)N1CCN(c2cccc(C)c2C)CC1`: -8.6% (inactive); for `COc1ccc(Cc2nnc(SCC(=O)c3cccc([N+](=O)[O-])c3)n2C)cc1`: 38.7% (inactive).
As for `CCOC(=O)C1CCN(C(=O)c2oc3ccc(S(=O)(=O)N4CCCCCC4)cc3c2C)CC1`, the inhibition is 53.6% (active).
Take `Nc1ncc(-c2cc3ccccc3oc2=O)s1`: the inhibition was 24% (inactive).
With `O=C1c2ccccc2-c2ncnc3c(N4CCOCC4)cc(N4CCOCC4)c1c23` the figure was 51.5% (active); with `CC(C)CC(=O)N=C1SC2CS(=O)(=O)CC2N1CCc1ccccc1` (centres undefined), 7.8% (inactive).
For the molecule `CCOc1ccc(NC(=O)N2CCN(CC)CC2)cc1`, the inhibition is -0.2% (inactive).
Take `O=C(NC1CCCCC1)c1ccc(CNc2c(N3CCOCC3)c(=O)c2=O)cc1`: the inhibition was -23.2% (inactive).
In the case of `COc1ccc(Cc2nnc(NC(=O)Cc3cccs3)s2)cc1`, the inhibition is 24.4% (inactive).
The same measure for `C=CCNC(=O)c1csc(-c2ccccc2)n1`: 35.2% (inactive); for `CCN(c1ccc2c(c1)OCO2)S(=O)(=O)c1cc(Br)cc2c1N(C(=O)C1CC1)CC2`: 33.6% (inactive); for `CCOC(=O)C1=C(O)CSC1=Nc1cccc(Cl)c1`: 9% (inactive).
With `CCC(=O)Nc1nc(OC)cc(OC)n1` the figure was 2.1% (inactive); with `COc1cc(C2C(C(=O)OCCC#N)=C(C)NC3=C2S(=O)(=O)c2ccccc23)cc(OC)c1OC` (centres undefined), 50.9% (active).
The same measure for `CCN1CCN(c2c(Cl)cccc2NC(=O)c2ccc(Br)o2)CC1`: 64.7% (active).
Consider `Cc1nc2cc(S(=O)(=O)C(F)(F)F)ccc2s1`, for which the inhibition was 1.9% (inactive).
As for `CCC1(C)Cc2c(sc3nc(SC)nc(N)c23)CO1` (centres undefined), the inhibition is 30.3% (inactive).
With `Cc1ccc(Cc2nc(-c3cccc(C)c3)no2)cc1` the figure was -9.2% (inactive); with `CCC1SC2=NCCN2C1(O)c1ccc(Cl)cc1` (centres undefined), 30.8% (inactive).
`O=C(Nc1ccccc1)OCc1cc(-c2ccc(Cl)cc2)on1`: the inhibition was 16.9% (inactive).
As to `Cc1cccc(-n2ncc3c(N4CCc5ccccc54)ncnc32)c1`, the inhibition was -9.6% (inactive).
With `O=C(CSc1nnc(-c2cccnc2)n1Cc1ccco1)c1ccc(Cl)cc1` the figure was 23.6% (inactive); with `CCOC(=O)C1CCCCN1Cc1ccc(OC)c(OC)c1OC` (centres undefined), 29.7% (inactive).
With `COc1ccc(NC(=O)CN2CCN(S(=O)(=O)c3ccc(F)cc3)CC2)cc1Cl`, the inhibition is 17.3% (inactive).
For the molecule `O=C(O)C1CC=CCC1C(=O)NCCc1ccccc1` (centres undefined), the inhibition is -21.1% (inactive).
On to `COc1ccc(-c2cc(C(F)(F)F)nc(S(C)(=O)=O)n2)cc1OC`, for which the inhibition is 4.2% (inactive).
With `O=C(c1ccc(O)cc1)c1ccc(C(=O)O)c(C(=O)O)c1` the figure was -15.8% (inactive); with `CC1CCc2c(sc3c2C2=NS(=O)(=O)CCN2C=N3)C1` (centres undefined), 6.8% (inactive); with `O=C(/C(=N\O)n1cncn1)c1ccc(Br)cc1Br`, 34.9% (inactive).
The same measure for `CCOC(=O)C1CCCN(C(=O)CN(c2ccc(OC)cc2)S(=O)(=O)c2c(C)noc2C)C1` (centres undefined): 11% (inactive); for `COCCNC(=O)CN(C(=O)CCC(=O)Nc1cc(C)on1)c1ccc(C)cc1C`: -2.4% (inactive); for `CC(=O)CSc1nnc(CSc2ncccn2)n1C1CCCCC1`: -10.7% (inactive).
`Cc1nn(-c2ccccc2)c2sc(C(=O)N(Cc3ccco3)C(C)C(=O)NC(C)(C)C)cc12` (centres undefined): the inhibition was 65.2% (active).
The same measure for `COc1ccc(OC)c2c1sc(=NC(=O)CN1C(=O)CCC1=O)n2C`: 2.3% (inactive).
For the molecule `COCCCn1c(SCc2cccc(OC)c2)nc2cc(OC)c(OC)cc2c1=N`, the inhibition is 71.3% (active).
With `CCOCCn1c(C(C)C)nc2ccccc21` the figure was 5.1% (inactive).
Regarding `COCCNC(=O)c1snc2ccc(Cl)cc12`, the inhibition is -11.2% (inactive).
With `c1ccc(COc2nsnc2N2CCOCC2)cc1` the figure was 30.3% (inactive); with `CC(C)(C)c1nc(NCC2CCCO2)c2nnn(Cc3ccccc3)c2n1` (centres undefined), 32.7% (inactive).
